For the assay, the target named is furin, P09958. The experiment in a line: furin cleavage Z-score vs untreated control; higher = more cleavage, active = 3.5 or more, inactive = 1 or less, 8 variable residues between constant flanks. The essentials: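 Furin cleavage was scored on 8-mer peptides joined to a cDNA oligonucleotide and bound to magnetic beads at the N-terminus. Digestion with purified furin (1:10 enzyme:substrate, 0.01 ml, 50 mM HEPES pH 7.5, CaCl2, NaCl) lasted 7.5, 15 or 30 min. Freed DNA was tagged with adapters by PCR, sequenced and counted; the cleavage Z-score is the lowess-adjusted log count versus furin-free reactions, scaled by median absolute deviation.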
Sequence of furin, P09958 (P09958 whole entry): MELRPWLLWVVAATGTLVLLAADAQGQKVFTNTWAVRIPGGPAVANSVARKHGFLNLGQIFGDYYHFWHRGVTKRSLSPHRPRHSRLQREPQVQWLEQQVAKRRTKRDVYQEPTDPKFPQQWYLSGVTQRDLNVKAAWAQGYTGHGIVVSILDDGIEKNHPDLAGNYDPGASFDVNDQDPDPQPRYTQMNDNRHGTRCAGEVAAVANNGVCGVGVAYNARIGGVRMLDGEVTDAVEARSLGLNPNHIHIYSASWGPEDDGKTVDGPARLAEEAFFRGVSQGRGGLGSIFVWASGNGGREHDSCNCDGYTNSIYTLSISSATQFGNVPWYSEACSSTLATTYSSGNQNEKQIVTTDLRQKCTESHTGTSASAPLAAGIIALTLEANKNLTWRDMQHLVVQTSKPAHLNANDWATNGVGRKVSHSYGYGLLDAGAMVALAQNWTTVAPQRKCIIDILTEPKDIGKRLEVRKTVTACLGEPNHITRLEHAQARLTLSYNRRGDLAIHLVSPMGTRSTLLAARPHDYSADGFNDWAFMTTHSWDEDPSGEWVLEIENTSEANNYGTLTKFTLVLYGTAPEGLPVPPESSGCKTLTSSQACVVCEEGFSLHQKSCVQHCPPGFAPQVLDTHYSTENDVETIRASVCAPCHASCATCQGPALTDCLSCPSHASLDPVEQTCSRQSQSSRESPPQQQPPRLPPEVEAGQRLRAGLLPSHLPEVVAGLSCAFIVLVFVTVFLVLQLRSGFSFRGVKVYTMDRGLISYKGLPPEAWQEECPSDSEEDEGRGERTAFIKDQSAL

The other results are listed elsewhere or left out. The hit rate among all sequences tested is not known here.

For CAVSSRKSRWAGNASASA [FS-1501], the “furin cleavage Z-score” value (7.5 min) came to 3.21, the “furin cleavage Z-score” value (15 min) is 3.75 (active) and the “furin cleavage Z-score” value (30 min) is 5.97 (active).

On to CAQSSRQPRPAGNASASA [FS-141], for which the “furin cleavage Z-score” value is -0.311 (inactive) (7.5 min), -0.656 (inactive) (15 min) and -0.417 (inactive) (30 min).

As to CANSKRKSRPAGNASASA [FS-1145], the “furin cleavage Z-score” value was -2.35 (inactive) (7.5 min), 0.946 (inactive) (15 min) and -1.84 (inactive) (30 min).

As to CAQSSRHRRAAGNASASA [FS-851], the “furin cleavage Z-score” value runs as follows: (7.5 min) 13.1 (active); (15 min) 12.7 (active); (30 min) 10.3 (active).

CAVSSRHRRAAGNASASA [FS-1106]: the “furin cleavage Z-score” value is 12.3 (active) (7.5 min), 12.4 (active) (15 min) and 10.3 (active) (30 min).

CAQWQVLPCSAGNASASA [HC496]: the “furin cleavage Z-score” value was -0.675 (inactive) (7.5 min), 0.494 (inactive) (15 min) and 0.276 (inactive) (30 min).

On to CARTGVRTITAGNASASA [HC800], for which the “furin cleavage Z-score” value runs as follows: (7.5 min) -0.25 (inactive); (15 min) -0.718 (inactive); (30 min) -0.285 (inactive).

With CARRGPRLGVAGNASASA [HC180], the “furin cleavage Z-score” value is, setting by setting: (7.5 min) -0.669 (inactive); (15 min) -0.347 (inactive); (30 min) -0.923 (inactive).

For the sequence CAREKRELRQAGNASASA [FS-2657], the “furin cleavage Z-score” value by setting is: (7.5 min) 9.73 (active); (15 min) 13.3 (active); (30 min) 9.26 (active).

In the case of CAREKREKIKAGNASASA [FS-2208], the “furin cleavage Z-score” value was -0.771 (inactive) (7.5 min), -0.626 (inactive) (15 min) and 0.291 (inactive) (30 min).

For CAGRSRELRQAGNASASA [FS-166], the “furin cleavage Z-score” value is 2.87 (7.5 min), 2.42 (15 min) and 4.09 (active) (30 min).

Consider CAGRSRDLRGAGNASASA [FS-165], for which the “furin cleavage Z-score” value was -0.794 (inactive) (7.5 min), -0.817 (inactive) (15 min) and -1.52 (inactive) (30 min).

Regarding CAADPRVRRAAGNASASA [FS-1298], the “furin cleavage Z-score” value runs as follows: (7.5 min) 10.1 (active); (15 min) 8.47 (active); (30 min) 8.31 (active).

In the case of CAADARVCSCAGNASASA [HC524], the “furin cleavage Z-score” value (7.5 min) is 0.17 (inactive), the “furin cleavage Z-score” value (15 min) was -2.96 (inactive) and the “furin cleavage Z-score” value (30 min) was -3.71 (inactive).

Take CAQKKRGGTAAGNASASA [WN2]: the “furin cleavage Z-score” value is -0.625 (inactive) (7.5 min), -0.389 (inactive) (15 min) and 0.122 (inactive) (30 min).

For the sequence CAADPRTWRSAGNASASA [FS-741], the “furin cleavage Z-score” value by setting is: (7.5 min) -0.983 (inactive); (15 min) 1.45; (30 min) -0.478 (inactive).

As for CALIPRVRRAAGNASASA [FS-608], the “furin cleavage Z-score” value runs as follows: (7.5 min) 9.17 (active); (15 min) 10.3 (active); (30 min) 8.48 (active).

Regarding CAVNQRVRRAAGNASASA [FS-735], the “furin cleavage Z-score” value runs as follows: (7.5 min) 10 (active); (15 min) 8.42 (active); (30 min) 8.51 (active).

For the sequence CAENLVILNAAGNASASA [HC535], the “furin cleavage Z-score” value is -0.56 (inactive) (7.5 min), -1.45 (inactive) (15 min) and 0.00797 (inactive) (30 min).

CALLQRVRRAAGNASASA [FS-1360]: the “furin cleavage Z-score” value (7.5 min) is 3.77 (active), the “furin cleavage Z-score” value (15 min) is 3.58 (active) and the “furin cleavage Z-score” value (30 min) was 3.76 (active).

Take CALLQRKKKLAGNASASA [FS-823]: the “furin cleavage Z-score” value (7.5 min) is 0.0701 (inactive), the “furin cleavage Z-score” value (15 min) was 0.355 (inactive) and the “furin cleavage Z-score” value (30 min) is -0.31 (inactive).

CAAGVQEDAAAGNASASA [HC1534]: the “furin cleavage Z-score” value runs as follows: (7.5 min) 0.273 (inactive); (15 min) -0.401 (inactive); (30 min) -1.13 (inactive).

With CAEKPCHRPSAGNASASA [HC2334], the “furin cleavage Z-score” value was -0.309 (inactive) (7.5 min), 0.292 (inactive) (15 min) and 0.19 (inactive) (30 min).

CADRMEECSQAGNASASA [HC1813]: the “furin cleavage Z-score” value was 0.635 (inactive) (7.5 min), -0.476 (inactive) (15 min) and -0.0128 (inactive) (30 min).

As to CARTWRSVPEAGNASASA [FS-2528], the “furin cleavage Z-score” value is, setting by setting: (7.5 min) 0.349 (inactive); (15 min) 0.625 (inactive); (30 min) 1.35.

With CARSARSAPEAGNASASA [FS-2377], the “furin cleavage Z-score” value was 7.91 (active) (7.5 min), 9.89 (active) (15 min) and 6.92 (active) (30 min).

As for CARWPRSDPEAGNASASA [FS-1807], the “furin cleavage Z-score” value (7.5 min) stood at 2.83, the “furin cleavage Z-score” value (15 min) is 2.73 and the “furin cleavage Z-score” value (30 min) is 4.21 (active).

CARSARSVARAGNASASA [FS-3075]: the “furin cleavage Z-score” value is, setting by setting: (7.5 min) 5.33 (active); (15 min) 7.5 (active); (30 min) 6.53 (active).

CARSIKSVPEAGNASASA [FS-1927]: the “furin cleavage Z-score” value reads like this: (7.5 min) 0.273 (inactive); (15 min) -0.944 (inactive); (30 min) 0.475 (inactive).

On to CARWNRFAMIAGNASASA [FS-2200], for which the “furin cleavage Z-score” value is, setting by setting: (7.5 min) 0.704 (inactive); (15 min) -0.675 (inactive); (30 min) -0.478 (inactive).

For CASTWCSAHLAGNASASA [HC2508], the “furin cleavage Z-score” value reads like this: (7.5 min) 0.983 (inactive); (15 min) 0.815 (inactive); (30 min) 0.802 (inactive).

CAMILMTHFFAGNASASA [HC1582]: the “furin cleavage Z-score” value was -0.371 (inactive) (7.5 min), -0.697 (inactive) (15 min) and -2.29 (inactive) (30 min).

As to CAHCTTPCSGAGNASASA [HC1955], the “furin cleavage Z-score” value (7.5 min) is -1.08 (inactive), the “furin cleavage Z-score” value (15 min) was -1.68 (inactive) and the “furin cleavage Z-score” value (30 min) is 0.655 (inactive).

Turning to CAEQVVCCSMAGNASASA [HC2142], the “furin cleavage Z-score” value is -0.416 (inactive) (7.5 min), -0.852 (inactive) (15 min) and 2.1 (30 min).

As to CAPEKRSVFAAGNASASA [FS-2874], the “furin cleavage Z-score” value is, setting by setting: (7.5 min) -0.508 (inactive); (15 min) -0.764 (inactive); (30 min) -1.36 (inactive).

As for CAKVKREAEKAGNASASA [FS-1674], the “furin cleavage Z-score” value was 5.11 (active) (7.5 min), 4.39 (active) (15 min) and 5.05 (active) (30 min).

In the case of CASVSREDRGAGNASASA [FS-1491], the “furin cleavage Z-score” value (7.5 min) was -0.464 (inactive), the “furin cleavage Z-score” value (15 min) is -0.739 (inactive) and the “furin cleavage Z-score” value (30 min) was -0.69 (inactive).

CAEPPEAKRGAGNASASA [FS-1117]: the “furin cleavage Z-score” value was 0.349 (inactive) (7.5 min), -1.82 (inactive) (15 min) and -0.871 (inactive) (30 min).

Turning to CAKVKREKRGAGNASASA [FS-454], the “furin cleavage Z-score” value runs as follows: (7.5 min) 11.2 (active); (15 min) 10.5 (active); (30 min) 9.94 (active).

Regarding CARQKKLAEKAGNASASA [FS-2585], the “furin cleavage Z-score” value is 0.116 (inactive) (7.5 min), -2.1 (inactive) (15 min) and 0.509 (inactive) (30 min).

As for CAKCDELAAKAGNASASA [HC860], the “furin cleavage Z-score” value (7.5 min) stood at 1.37, the “furin cleavage Z-score” value (15 min) came to 1.03 and the “furin cleavage Z-score” value (30 min) is -0.237 (inactive).

As to CAPEKRAKRGAGNASASA [FS-1044], the “furin cleavage Z-score” value is 10.2 (active) (7.5 min), 9.94 (active) (15 min) and 7.39 (active) (30 min).

Take CAGHQREKRGAGNASASA [FS-428]: the “furin cleavage Z-score” value by setting is: (7.5 min) 11.3 (active); (15 min) 13.2 (active); (30 min) 10.6 (active).

In the case of CAPKPCGIVPAGNASASA [HC406], the “furin cleavage Z-score” value is, setting by setting: (7.5 min) 0.0213 (inactive); (15 min) 0.68 (inactive); (30 min) 1.33.

The values above are taken from the supplement of paper PMC3545927.
